Laboratory results: PubChem BioAssay (EPA / NIEHS)
Records with an inconclusive call do not appear. Calls of active or inactive are those of the source. The calls were made as follows: active = hit-call score of the fitted dose curve at least 0.9, where 1 is the maximum; inconclusive = response in the unintended direction; inactive = score below 0.9.

What follows are molecules tested against human Opioid Receptor Delta 1 (Opiate D1), OPRD1 (gene 4985) (UniProt P41143) (assay: NVS_GPCR_hOpiate_D1: NovaScreen (NVS) G Protein-Coupled Receptor Assay for human Opioid Receptor Delta 1 (Opiate D1) (AID 2283280)).
human Opioid Receptor Delta 1 (Opiate D1), OPRD1 (gene 4985), sequence (P41143 whole entry, looked up): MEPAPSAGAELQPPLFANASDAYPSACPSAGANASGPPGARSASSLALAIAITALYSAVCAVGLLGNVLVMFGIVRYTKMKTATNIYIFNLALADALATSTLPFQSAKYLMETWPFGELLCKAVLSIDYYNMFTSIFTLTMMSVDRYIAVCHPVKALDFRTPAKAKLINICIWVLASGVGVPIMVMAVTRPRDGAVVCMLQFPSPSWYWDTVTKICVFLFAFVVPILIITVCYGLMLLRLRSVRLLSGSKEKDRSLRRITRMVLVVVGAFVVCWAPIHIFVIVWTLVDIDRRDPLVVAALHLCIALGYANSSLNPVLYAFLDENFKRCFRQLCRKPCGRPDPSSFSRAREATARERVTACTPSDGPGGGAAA
Procedure: NVS_GPCR_hOpiate_D1 is a biochemical, single-readout assay that uses extracted gene-proteins from CHO in a cell-free assay. Measurements were taken 1 hour after chemical dosing in a 96-well plate.NVS_GPCR_hOpiate_D1 is one of one assay component(s) measured or calculated from the NVS_GPCR_hOpiate_D1 assay. It is designed to make measurements of radioligand binding, a form of binding reporter, as detected with scintillation counting signals by Filter-based radiodetection technology.Data from the assay component NVS_GPCR_hOpiate_D1 was analyzed into 1 assay endpoint. This assay endpoint, NVS_GPCR_hOpiate_D1, was analyzed in the positive analysis fitting direction relative to DMSO as the negative control and baseline of activity. Using a type of binding reporter, loss-of-signal activity can be used to understand changes in the binding as they relate to the gene OPRD1. Furthermore, this assay endpoint can be referred to as a primary readout, because the performed assay has only produced 1 assay endpoint. To generalize the intended target to other relatable targets, this assay endpoint is annotated to the gpcr intended target family, where the subfamily is rhodopsin-like receptor.
Binding assays used specific radioligands (tritiated, iodinated) with non-radioactive competitive displacement ligands in agonist or antagonist protocols (as indicated) and various reference compounds and inhibitors to titrate specific binding to receptors and transporters. Most enzyme assays (CYPs, kinases, phosphatases, proteases, HDACs) used recombinant protein and specific substrates (fluorescence mostly, some colorimetric and radioactive) and inhibitors, followed by a biochemical separation of substrate and product. All assays for the biochemical HTS were initially run in duplicate at a single concentration (10 uM for CYP450 assays and 25 uM for all others). […] Each assay was run with positive and negative controls, and concurrent controls on every plate. The follow-up (secondary) screen tested active chemical-pairs in concentration series, as well as a few additional assays not tested in the primary screen, some selected negative inactives, and several cases re-run in the concentration series for confirmatory purposes.
For `CCOC(=O)O[C@H](C)OC(=O)c1ccc2c(c1)cc(C(=O)NC1CCN(C(C)C)CC1)n2Cc1cc(-c2ccc(Cl)s2)on1`, the AC50 was 3.36 µM (active). `CCN(CC)C(=O)c1cc(S(=O)(=O)Cc2ccccc2)c(N2CCC(c3ccccc3)CC2)cc1N(CC)CCN(C)C` was tested, and the AC50 was 14.2 µM (active). `CCN(Cc1cccnc1)C(=O)c1cccc(Cl)c1[C@]1(C)C(=O)N(Cc2ccc(OC)cc2OC)c2ccc(Cl)cc21` was tested, and the AC50 was 2.01 µM (active). `CN(C)c1ccc(C(=C2C=CC(=[N+](C)C)C=C2)c2ccc(N(C)C)cc2)cc1` was tested, and the AC50 was 8.5 µM (active). With `C[C@]12CC[C@@H]3c4ccc(O)cc4CC[C@H]3[C@@H]1CCC2=O` the outcome was “inactive”. In the case of `CC[C@H](NC(=O)c1cc(F)ccc1NS(=O)(=O)c1cccc2cccnc12)c1ccccc1`, the outcome was “inactive”. For `CCCCCCCCOC(=O)c1cc(O)c(O)c(O)c1`, the AC50 was 16.4 µM (active). With `CC(C)(C)c1csc(-c2cc3cc(OCc4ccccc4CC(=O)O)ccc3o2)n1` the outcome was “inactive”. In the case of `NCc1cccc(C2CCN(C(=O)c3ccc(C#Cc4ccccc4F)o3)CC2)c1`, the AC50 was 10.2 µM (active). For `CN(C)C(=O)C1(N2CCCCC2)CCN(CC[C@@]2(c3ccc(Cl)c(Cl)c3)CN(C(=O)c3ccccc3)CCO2)CC1`, the AC50 was 10.3 µM (active). In the case of `CC/C(=C(/CC)c1ccc(O)cc1)c1ccc(O)cc1`, the outcome was “inactive”. With `Cc1cc(F)ccc1-c1cc(N2CC[C@@H](O)[C@H]2CO)ncc1N(C)C(=O)C(C)(C)c1cc(C(F)(F)F)cc(C(F)(F)F)c1` the AC50 was 15.8 µM (active).
